Data from article PMC10726135, “HNF4α isoforms regulate the circadian balance between carbohydrate and lipid metabolism in the liver”.
Over roughly 18,000 sequences, “log2 normalized intensity” has its median near 0.36; the highest 2% begin near 7.3. The full list was thinned out, with the highest values kept by preference.

Each sequence was assayed against T1, HNF4alpha8 (COS-7 nuclear extract) (Homo sapiens, UniProt P41235-5 1-452) (assay: protein-binding microarray; COS-7 nuclear extract on double-stranded Agilent 4x180k PBM; binding buffer, salt, pH and temperature not given in the material; high values mean tight binding). Conditions: chain copies: 2; label: 3' end of strand 1 on the slide; dsDNA, one strand shown.
T1 sequence: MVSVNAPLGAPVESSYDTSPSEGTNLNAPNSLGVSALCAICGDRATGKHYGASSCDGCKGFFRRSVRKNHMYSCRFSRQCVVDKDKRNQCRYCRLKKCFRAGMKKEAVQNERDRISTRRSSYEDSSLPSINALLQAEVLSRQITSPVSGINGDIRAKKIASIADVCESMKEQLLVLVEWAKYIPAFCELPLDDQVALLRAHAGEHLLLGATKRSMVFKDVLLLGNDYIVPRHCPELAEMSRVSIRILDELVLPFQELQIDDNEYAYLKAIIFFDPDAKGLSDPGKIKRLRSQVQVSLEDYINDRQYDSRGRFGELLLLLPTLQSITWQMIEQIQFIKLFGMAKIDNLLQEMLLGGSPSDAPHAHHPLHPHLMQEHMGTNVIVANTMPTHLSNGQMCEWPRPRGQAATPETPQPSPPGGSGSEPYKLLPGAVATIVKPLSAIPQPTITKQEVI
Outline: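 Using CaPO4, COS-7 cells were transiently transfected with a human HNF4α isoform expression vector, and their nuclear extracts were applied to a custom Agilent SurePrint G3 4x180k double-stranded oligonucleotide array (~60 nt; ~44,000 test sequences in quadruplicate). Bound HNF4α was imaged at 2-µm resolution with an Agilent G2565CA scanner. Agilent software supplied the background-corrected, normalized gProcessedSignal that serves as the binding signal.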

Sequence | binding signal
AGGAATTCTGATCTTTGACCTCTCCAGGGTGCCTAGGGAGATTAGAGTATCGGTCGA | 7.01 log2 normalized intensity
AGATGACCTTTGCCCTTGACTTTTTGTGGGGCCTAGGGAGATTAGAGTATCGGTCGA | 7.72 log2 normalized intensity
GATGAGTGACCTTTGACCTCAGAGAGCCGGGCCTAGGGAGATTAGAGTATCGGTCGA | 9.88 log2 normalized intensity
AAGGGCTGAGGTTAAAGTCCACATTCTTTAGCCTAGGGAGATTAGAGTATCGGTCGA | 6.82 log2 normalized intensity
CACTTCCCGAGTGAGGCAATGCCTCGCCCTGCCTAGGGAGATTAGAGTATCGGTCGA | -0.664 log2 normalized intensity
AGTCCATGTGTTAAATAATAACACTCCCATGCCTAGGGAGATTAGAGTATCGGTCGA | -0.441 log2 normalized intensity
CACTTACAAGTGTACAAAGGTCACTTCTGTGCCTAGGGAGATTAGAGTATCGGTCGA | 7.03 log2 normalized intensity
GAAGGAGAGTGACCTCTGCTTGAAGGCATTGCCTAGGGAGATTAGAGTATCGGTCGA | 1.78 log2 normalized intensity
CTTCACCTCCCCTAGACTTACTATTATGCCGCCTAGGGAGATTAGAGTATCGGTCGA | 1.86 log2 normalized intensity
AGTGAGCCAAGGTACCCTGGCTTGTAATTCGCCTAGGGAGATTAGAGTATCGGTCGA | -0.844 log2 normalized intensity
TTGACCTTTATACCTGTACGTTACTCTGTAGCCTAGGGAGATTAGAGTATCGGTCGA | 4.37 log2 normalized intensity
TATACCTGTACACTTACAAGTGTACAAAGGGCCTAGGGAGATTAGAGTATCGGTCGA | 2.96 log2 normalized intensity
AGCCCTTATATCCACATGGGTCCAAAGTTCGCCTAGGGAGATTAGAGTATCGGTCGA | 9.47 log2 normalized intensity
AATACGACCTTTGGACAGGGTGACGTCATTGCCTAGGGAGATTAGAGTATCGGTCGA | 6.84 log2 normalized intensity
GTTATCTAATGGAGAGGATGGGGACAAAGGGCCTAGGGAGATTAGAGTATCGGTCGA | 2.55 log2 normalized intensity
TTCCTTATCTGGAATTCCTCCTCCTGTTTGGCCTAGGGAGATTAGAGTATCGGTCGA | 0.85 log2 normalized intensity
CTGTGCAAGCCCCTGACCAAGGGTCATGCTGCCTAGGGAGATTAGAGTATCGGTCGA | 3.96 log2 normalized intensity
TAGGGCCTTGCTATGGAGTGGACTTTGGCTGCCTAGGGAGATTAGAGTATCGGTCGA | 7.22 log2 normalized intensity
GGAGGACTTTGGAATGGCAGTGCTTGTCCAGCCTAGGGAGATTAGAGTATCGGTCGA | 2.52 log2 normalized intensity
CCTGAAGGGTGTTGTGGAATGTGCTTGGACGCCTAGGGAGATTAGAGTATCGGTCGA | 2.16 log2 normalized intensity
ACCAGCAATTTTCAGGGTTAAAAGTTCTGCGCCTAGGGAGATTAGAGTATCGGTCGA | 1.05 log2 normalized intensity
TTGCCCCTTTGACCCTCGGGCCTCCCTAGAGCCTAGGGAGATTAGAGTATCGGTCGA | 4.81 log2 normalized intensity

Sequence | binding signal
TTATCTTACATGCCTTATCTGGTTCAAAGGGCCTAGGGAGATTAGAGTATCGGTCGA | 3.33 log2 normalized intensity
GTGACTCTAGGAACCTTTCTCCATACCTCTGCCTAGGGAGATTAGAGTATCGGTCGA | -0.874 log2 normalized intensity
CTCAAGTGACCTTTGACCTCTGGCCTTTGCGCCTAGGGAGATTAGAGTATCGGTCGA | 10.3 log2 normalized intensity
CAGAGCTGTCGTCCCAGGGCAAAGGTCACCGCCTAGGGAGATTAGAGTATCGGTCGA | 8.47 log2 normalized intensity
TTATCATGTGGTATTAACATGTAAATATGAGCCTAGGGAGATTAGAGTATCGGTCGA | 1.36 log2 normalized intensity
TGGCACTGAAGAATGTCTAAATCTGAAGGAGCCTAGGGAGATTAGAGTATCGGTCGA | -0.983 log2 normalized intensity
AAGAGCTGAGGAAGTGCTGACCTTTGGTCTGCCTAGGGAGATTAGAGTATCGGTCGA | 7.88 log2 normalized intensity
CATTCTCTAATCAGGTCGCTGCCTGCCCCTGCCTAGGGAGATTAGAGTATCGGTCGA | 3.39 log2 normalized intensity
TCACCTGCTCATTGACCCTTAGGCCAAGGCGCCTAGGGAGATTAGAGTATCGGTCGA | 3.1 log2 normalized intensity
GCCTCTTTATCTCCTCCCCTTGAGACTTTAGCCTAGGGAGATTAGAGTATCGGTCGA | 2.97 log2 normalized intensity
GACAAAGGTCATTCATGTGCAGGTTGGAATGCCTAGGGAGATTAGAGTATCGGTCGA | 3.11 log2 normalized intensity
TTTGAAAGAAAGAGACCTTTACCCTGACCTGCCTAGGGAGATTAGAGTATCGGTCGA | 4.47 log2 normalized intensity
GGCGTGGACTTCGCTCCGCCGCTAGGTGGCGCCTAGGGAGATTAGAGTATCGGTCGA | 3.13 log2 normalized intensity
GCCTTATTATCTGCTTTTATGACCTTTGACGCCTAGGGAGATTAGAGTATCGGTCGA | 8.05 log2 normalized intensity
GGTTCCAGCATGGACTTCACAGCCTGTTAGGCCTAGGGAGATTAGAGTATCGGTCGA | 0.147 log2 normalized intensity
GCTTGAGCGAGACAGCGGGTGTTTCTGGGAGCCTAGGGAGATTAGAGTATCGGTCGA | 0.72 log2 normalized intensity
ACAGCGTTTTCCCATTCATGACATTGATTTGCCTAGGGAGATTAGAGTATCGGTCGA | 1.47 log2 normalized intensity
GAATGACTTTGGGGAAATGACCTTTGTCCAGCCTAGGGAGATTAGAGTATCGGTCGA | 9.48 log2 normalized intensity
TCAAATATTTGGATAATGTGCCCTTTGTACGCCTAGGGAGATTAGAGTATCGGTCGA | 7.39 log2 normalized intensity
GAACAGCAAGACTTTGGCCCTGCAGACTTTGCCTAGGGAGATTAGAGTATCGGTCGA | 3.02 log2 normalized intensity
CAATAAGGACTTTGGACCGTCTTGTGGATCGCCTAGGGAGATTAGAGTATCGGTCGA | 6.72 log2 normalized intensity
GCTCAGCTGGTTGCCCCTTTGACCCTCGGGGCCTAGGGAGATTAGAGTATCGGTCGA | 7.06 log2 normalized intensity

Sequence | binding signal
AAACAGACCTCTCTCTCCCCAGACAGCCACGCCTAGGGAGATTAGAGTATCGGTCGA | 2.71 log2 normalized intensity
TGACTTTCTTCCTATGGGATCAAAGTGCGAGCCTAGGGAGATTAGAGTATCGGTCGA | 5.69 log2 normalized intensity
CTTGGCTGTGCTGCCCTTTGCCCTTTGGGAGCCTAGGGAGATTAGAGTATCGGTCGA | 7.91 log2 normalized intensity
CGACCTCCCCGTCACCCTCCCCGCCACCCCGCCTAGGGAGATTAGAGTATCGGTCGA | 7.01 log2 normalized intensity
TCAGGCACAGCTCGACCTTTGACCTTCGGCGCCTAGGGAGATTAGAGTATCGGTCGA | 10.9 log2 normalized intensity
ATGTGGTATTAACATGTAAATATGACCTTTGCCTAGGGAGATTAGAGTATCGGTCGA | 8.01 log2 normalized intensity
GAAAGGATCTCACCCAAACCATCCCAGGCAGCCTAGGGAGATTAGAGTATCGGTCGA | 3.1 log2 normalized intensity
TGTTTTTTGCCCTTTGTACCCACACACACCGCCTAGGGAGATTAGAGTATCGGTCGA | 7.36 log2 normalized intensity
ATGTCAGGAGCCCCACTGTAGTAAGGGAGTGCCTAGGGAGATTAGAGTATCGGTCGA | -0.892 log2 normalized intensity
AGTTTGCCACGGTCAGCAATGTGGACTTTGGCCTAGGGAGATTAGAGTATCGGTCGA | 6.83 log2 normalized intensity
CTTTATCCTACAAGGGAGATAAACTTTATCGCCTAGGGAGATTAGAGTATCGGTCGA | 0.672 log2 normalized intensity
ATGTGCCCTTTGGACAGAAATATCAGCAAGGCCTAGGGAGATTAGAGTATCGGTCGA | 3.43 log2 normalized intensity
CTCAGTCATACCACATGGATGGATTCAGATGCCTAGGGAGATTAGAGTATCGGTCGA | 0.256 log2 normalized intensity
CATTTTTCTCTCTTGGACTCTTGGACTCCCGCCTAGGGAGATTAGAGTATCGGTCGA | 7.67 log2 normalized intensity
TTAGCTTCCTCCCTTGGAATGTGACCTTAGGCCTAGGGAGATTAGAGTATCGGTCGA | 5.27 log2 normalized intensity
TGAATGATCAAAGGTTGGTTTTTGGAGACAGCCTAGGGAGATTAGAGTATCGGTCGA | 3.36 log2 normalized intensity
TACCATGGGAGACCTCAGGGGTCATCAGATGCCTAGGGAGATTAGAGTATCGGTCGA | 3.08 log2 normalized intensity
TGCTGGAGATGAGGCTCAGACCTGACCTTTGCCTAGGGAGATTAGAGTATCGGTCGA | 7.17 log2 normalized intensity
CCGGACATGGAGAGGTGAGACACGTGTGCCGCCTAGGGAGATTAGAGTATCGGTCGA | -0.118 log2 normalized intensity
ACCCACCCACACCTCCCCTTTGTTTAACTTGCCTAGGGAGATTAGAGTATCGGTCGA | 2.79 log2 normalized intensity
CCCGCCTTTGACACAGGCGACCTTCGCTCGGCCTAGGGAGATTAGAGTATCGGTCGA | 6.06 log2 normalized intensity
CCTAGCCCCACCAAACTGACAGGTTAGACTGCCTAGGGAGATTAGAGTATCGGTCGA | 2.33 log2 normalized intensity

Sequence | binding signal
GAAAATATTTCTCTGAACTTTGACCTATAGGCCTAGGGAGATTAGAGTATCGGTCGA | 9.31 log2 normalized intensity
TTTTTGGCCTTTACCCCTTGAGTTTGAACTGCCTAGGGAGATTAGAGTATCGGTCGA | 4.12 log2 normalized intensity
TTATATCAGAGGAATGTCTGACCAACCTGTGCCTAGGGAGATTAGAGTATCGGTCGA | 0.807 log2 normalized intensity
CGCTCTGAGTGACCTTTCACCCGCGCCCAGGCCTAGGGAGATTAGAGTATCGGTCGA | 6.45 log2 normalized intensity
GGGGCGATGCTTCCAAAGTCCACAGTCCCCGCCTAGGGAGATTAGAGTATCGGTCGA | 3.92 log2 normalized intensity
GACCTTTGAACACCACAAGTTTGAACTGCAGCCTAGGGAGATTAGAGTATCGGTCGA | 5.65 log2 normalized intensity
CAGTTTGACCTTTGCATTCTTACCCAAGCCGCCTAGGGAGATTAGAGTATCGGTCGA | 5.1 log2 normalized intensity
AAGATCTGTGAAAGAAAAGTACTTTAGTGTGCCTAGGGAGATTAGAGTATCGGTCGA | 0.992 log2 normalized intensity
GACCTTGTTTTCAATGACTACCTGTTACCCGCCTAGGGAGATTAGAGTATCGGTCGA | 1.81 log2 normalized intensity
TGGACCATTGCTGACCTTGCCTCTGTGCTCGCCTAGGGAGATTAGAGTATCGGTCGA | 1.8 log2 normalized intensity
CTTTGGACTTGAATTATCCTTATGGTCTCTGCCTAGGGAGATTAGAGTATCGGTCGA | 0.611 log2 normalized intensity
ACTTAAAAGAAGCTACTAGCAAATCTGCCCGCCTAGGGAGATTAGAGTATCGGTCGA | -0.288 log2 normalized intensity
TGGACATTGGCCCTTTGACCTTTAATCAAGGCCTAGGGAGATTAGAGTATCGGTCGA | 7.21 log2 normalized intensity
TTCGGGGCACTGCTCCCTGCCCCTACCCCCGCCTAGGGAGATTAGAGTATCGGTCGA | 5.02 log2 normalized intensity
GGGCGAGAGAGTTCTATGGGATGACCTTTGGCCTAGGGAGATTAGAGTATCGGTCGA | 6.82 log2 normalized intensity
GGTGAAGGGGTCACCTCGCTCCCCTCCTGTGCCTAGGGAGATTAGAGTATCGGTCGA | 1.02 log2 normalized intensity
GAGCACTCATTCCTATTCGGTGCTGACCTTGCCTAGGGAGATTAGAGTATCGGTCGA | 3.97 log2 normalized intensity
GTAGAGACCTGTCTTCCTGGTGACCTTTGTGCCTAGGGAGATTAGAGTATCGGTCGA | 7.95 log2 normalized intensity
GCCAGGCAGGACAGTTTTGTGTGTTTAATGGCCTAGGGAGATTAGAGTATCGGTCGA | 0.878 log2 normalized intensity
